Test results reported in article PMC7862700, “An all-to-all approach to the identification of sequence-specific readers for epigenetic DNA modifications on cytosine”.

Columns and labels:
Assay in all cases: DAPPL (digital affinity profiling via proximity ligation, sequencing); 10 mM Tris-HCl pH 7.5, 50 mM NaCl, 1 mM DTT, 4% glycerol, room temperature, 30 min; GST-TFs on glutathione beads, 16-mer random dsDNA library, 0.1% formaldehyde crosslink after washing; high values mean tight binding
Settings in all cases: protein: recombinant; tags: N-terminal GST; dsDNA, one strand shown
[1] = target: T1, ELK1 (Homo sapiens, UniProt P19419 1-428)
T1 sequence: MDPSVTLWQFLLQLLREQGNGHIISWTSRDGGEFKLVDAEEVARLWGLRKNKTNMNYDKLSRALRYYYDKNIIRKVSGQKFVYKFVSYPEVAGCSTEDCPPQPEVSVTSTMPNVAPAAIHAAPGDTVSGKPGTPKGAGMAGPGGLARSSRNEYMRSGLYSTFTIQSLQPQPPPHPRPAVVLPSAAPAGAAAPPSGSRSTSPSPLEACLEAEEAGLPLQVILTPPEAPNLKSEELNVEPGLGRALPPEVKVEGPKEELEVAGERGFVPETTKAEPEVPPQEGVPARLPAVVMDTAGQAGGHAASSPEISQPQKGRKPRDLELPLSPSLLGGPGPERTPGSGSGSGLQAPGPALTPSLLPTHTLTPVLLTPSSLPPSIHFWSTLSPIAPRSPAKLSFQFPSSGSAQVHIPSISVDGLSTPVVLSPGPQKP
How it was run: (§1)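 A tag-only sample was pooled with DNA-barcoded human transcription factors that had been expressed in yeast as GST fusions and captured on glutathione beads. The pools were incubated for 30 min at room temperature with 200 nmole of a random double-stranded 16-mer DNA library in Tris/NaCl/DTT/glycerol buffer, then washed, crosslinked with 0.1% formaldehyde, proximity-ligated (BsaI/T4 ligase, 1 h, 37 °C), PCR-amplified and sequenced on an Illumina NextSeq500. Binding signal is each hexamer's read frequency for a factor divided by its frequency for the tag-only sample.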

[2] = target: T2, GABPA (Homo sapiens, UniProt Q06546 1-454)
T2 sequence: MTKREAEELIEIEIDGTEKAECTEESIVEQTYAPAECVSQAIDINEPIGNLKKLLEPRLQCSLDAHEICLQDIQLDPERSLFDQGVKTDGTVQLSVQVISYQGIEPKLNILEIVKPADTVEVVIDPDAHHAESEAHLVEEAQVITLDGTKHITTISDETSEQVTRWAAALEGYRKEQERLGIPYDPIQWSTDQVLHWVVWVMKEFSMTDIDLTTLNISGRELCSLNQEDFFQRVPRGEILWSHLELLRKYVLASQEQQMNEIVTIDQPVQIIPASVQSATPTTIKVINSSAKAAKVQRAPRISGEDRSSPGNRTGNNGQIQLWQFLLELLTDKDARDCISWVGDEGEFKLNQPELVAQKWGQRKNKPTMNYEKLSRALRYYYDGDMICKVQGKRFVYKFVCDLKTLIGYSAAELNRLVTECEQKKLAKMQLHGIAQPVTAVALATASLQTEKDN
How it was run: as §1

[3] = target: T3, ERG (Homo sapiens, UniProt P11308 1-479)
T3 sequence: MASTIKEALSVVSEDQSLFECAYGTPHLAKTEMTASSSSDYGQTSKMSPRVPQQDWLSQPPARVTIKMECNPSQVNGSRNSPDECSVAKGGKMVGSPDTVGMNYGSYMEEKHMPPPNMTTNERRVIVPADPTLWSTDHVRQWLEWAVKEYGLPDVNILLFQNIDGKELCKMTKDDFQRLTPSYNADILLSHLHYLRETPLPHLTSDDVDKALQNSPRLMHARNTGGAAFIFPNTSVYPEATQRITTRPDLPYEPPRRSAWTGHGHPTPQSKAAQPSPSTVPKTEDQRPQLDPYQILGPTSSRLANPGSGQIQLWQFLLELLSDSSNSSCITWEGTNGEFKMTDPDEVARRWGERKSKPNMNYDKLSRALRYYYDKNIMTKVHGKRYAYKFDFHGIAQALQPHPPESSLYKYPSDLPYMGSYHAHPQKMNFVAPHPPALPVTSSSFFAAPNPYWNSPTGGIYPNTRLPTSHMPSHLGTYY
How it was run: as §1

[4] = target: ELF1 (Homo sapiens, UniProt P32519 1-619)
How it was run: as §1

[5] = target: T4, EHF (Homo sapiens, UniProt Q9NZC4 1-300)
T4 sequence: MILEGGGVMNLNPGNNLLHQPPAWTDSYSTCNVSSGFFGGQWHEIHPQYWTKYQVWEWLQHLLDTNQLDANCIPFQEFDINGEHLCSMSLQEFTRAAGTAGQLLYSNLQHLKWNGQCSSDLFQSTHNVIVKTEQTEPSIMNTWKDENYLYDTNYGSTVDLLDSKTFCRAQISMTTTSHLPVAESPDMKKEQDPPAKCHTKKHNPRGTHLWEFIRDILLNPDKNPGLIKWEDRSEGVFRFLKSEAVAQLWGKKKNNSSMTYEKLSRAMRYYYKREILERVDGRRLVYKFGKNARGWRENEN
How it was run: as §1

[6] = target: T5, FEV (Homo sapiens, UniProt Q99581 1-238)
T5 sequence: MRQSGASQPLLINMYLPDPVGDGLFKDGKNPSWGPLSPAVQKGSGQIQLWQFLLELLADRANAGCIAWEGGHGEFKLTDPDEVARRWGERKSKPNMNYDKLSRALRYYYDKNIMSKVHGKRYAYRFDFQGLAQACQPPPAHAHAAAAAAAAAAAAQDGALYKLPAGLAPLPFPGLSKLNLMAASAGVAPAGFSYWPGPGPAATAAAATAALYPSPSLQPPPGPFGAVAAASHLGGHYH
How it was run: as §1

[7] = target: ETV5 (Homo sapiens, UniProt P41161 1-510)
How it was run: as §1

[8] = target: ELF4 (Homo sapiens, UniProt Q99607 1-663)
How it was run: as §1

[9] = target: T6, ELK4 (Homo sapiens, UniProt P28324-2 1-405)
T6 sequence: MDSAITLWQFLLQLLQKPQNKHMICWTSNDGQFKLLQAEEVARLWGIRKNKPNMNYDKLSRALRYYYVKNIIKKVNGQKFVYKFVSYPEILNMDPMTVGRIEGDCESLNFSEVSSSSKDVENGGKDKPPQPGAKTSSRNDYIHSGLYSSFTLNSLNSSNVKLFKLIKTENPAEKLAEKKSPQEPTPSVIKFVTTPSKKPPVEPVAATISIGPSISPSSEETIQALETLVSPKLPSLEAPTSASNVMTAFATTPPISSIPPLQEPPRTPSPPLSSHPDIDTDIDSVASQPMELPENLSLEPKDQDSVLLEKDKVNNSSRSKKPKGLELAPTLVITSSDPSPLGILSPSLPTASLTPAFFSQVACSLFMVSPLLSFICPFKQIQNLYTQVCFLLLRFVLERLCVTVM
How it was run: as §1

[10] = target: T7, ETV2 (Homo sapiens, UniProt O00321 1-342)
T7 sequence: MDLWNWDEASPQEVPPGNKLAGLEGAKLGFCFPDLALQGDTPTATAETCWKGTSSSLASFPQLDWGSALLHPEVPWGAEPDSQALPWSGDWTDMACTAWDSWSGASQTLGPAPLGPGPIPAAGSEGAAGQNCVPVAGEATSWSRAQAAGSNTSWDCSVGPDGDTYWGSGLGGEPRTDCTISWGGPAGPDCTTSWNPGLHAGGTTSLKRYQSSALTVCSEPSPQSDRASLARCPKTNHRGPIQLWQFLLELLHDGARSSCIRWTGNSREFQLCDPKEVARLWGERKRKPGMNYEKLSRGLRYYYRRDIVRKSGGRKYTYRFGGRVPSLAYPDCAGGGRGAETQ
How it was run: as §1

[11] = target: T8, ELF3 (Homo sapiens, UniProt P78545 1-371)
T8 sequence: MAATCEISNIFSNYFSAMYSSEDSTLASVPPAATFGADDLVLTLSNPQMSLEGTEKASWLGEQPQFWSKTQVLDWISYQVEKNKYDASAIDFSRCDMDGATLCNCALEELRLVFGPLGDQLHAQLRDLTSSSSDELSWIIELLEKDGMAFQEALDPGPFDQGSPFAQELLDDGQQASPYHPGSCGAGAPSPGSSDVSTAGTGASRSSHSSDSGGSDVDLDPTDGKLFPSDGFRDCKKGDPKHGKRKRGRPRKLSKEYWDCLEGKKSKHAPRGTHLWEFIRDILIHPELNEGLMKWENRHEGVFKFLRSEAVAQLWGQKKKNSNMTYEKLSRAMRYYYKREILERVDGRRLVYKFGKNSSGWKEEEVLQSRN
How it was run: as §1

[12] = target: ETV1 (Homo sapiens, UniProt P50549 1-477)
How it was run: as §1

[13] = target: T9, ERF (Homo sapiens, UniProt P50548 1-548)
T9 sequence: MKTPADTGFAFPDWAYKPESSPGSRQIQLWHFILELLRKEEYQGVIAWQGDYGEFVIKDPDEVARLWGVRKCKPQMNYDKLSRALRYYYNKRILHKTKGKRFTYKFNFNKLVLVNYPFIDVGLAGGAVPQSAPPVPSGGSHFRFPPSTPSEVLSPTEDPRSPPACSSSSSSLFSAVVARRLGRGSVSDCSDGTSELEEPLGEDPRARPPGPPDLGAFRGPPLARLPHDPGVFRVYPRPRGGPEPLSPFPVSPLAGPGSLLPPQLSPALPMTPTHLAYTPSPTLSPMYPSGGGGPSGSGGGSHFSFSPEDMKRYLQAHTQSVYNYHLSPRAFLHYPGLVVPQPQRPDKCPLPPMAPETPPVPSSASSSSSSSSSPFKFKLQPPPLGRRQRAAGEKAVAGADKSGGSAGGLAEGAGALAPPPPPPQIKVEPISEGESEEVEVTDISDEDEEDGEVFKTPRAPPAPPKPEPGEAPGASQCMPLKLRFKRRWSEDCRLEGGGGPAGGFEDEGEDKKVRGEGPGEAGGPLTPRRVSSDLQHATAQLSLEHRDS
How it was run: as §1

[14] = target: T10, ETV3L (Homo sapiens, UniProt Q6ZN32 1-361)
T10 sequence: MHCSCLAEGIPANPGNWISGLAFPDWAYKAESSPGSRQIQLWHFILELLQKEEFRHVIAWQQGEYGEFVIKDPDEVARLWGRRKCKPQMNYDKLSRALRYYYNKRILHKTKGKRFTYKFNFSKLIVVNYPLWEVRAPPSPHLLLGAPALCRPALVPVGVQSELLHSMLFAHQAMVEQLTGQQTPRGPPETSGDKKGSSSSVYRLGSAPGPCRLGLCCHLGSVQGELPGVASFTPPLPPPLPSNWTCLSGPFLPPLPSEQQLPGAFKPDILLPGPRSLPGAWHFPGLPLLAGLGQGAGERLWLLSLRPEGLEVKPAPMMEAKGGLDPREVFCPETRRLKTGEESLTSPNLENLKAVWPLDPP
How it was run: as §1

[15] = target: T11, ETS2 (Homo sapiens, UniProt P15036 1-469)
T11 sequence: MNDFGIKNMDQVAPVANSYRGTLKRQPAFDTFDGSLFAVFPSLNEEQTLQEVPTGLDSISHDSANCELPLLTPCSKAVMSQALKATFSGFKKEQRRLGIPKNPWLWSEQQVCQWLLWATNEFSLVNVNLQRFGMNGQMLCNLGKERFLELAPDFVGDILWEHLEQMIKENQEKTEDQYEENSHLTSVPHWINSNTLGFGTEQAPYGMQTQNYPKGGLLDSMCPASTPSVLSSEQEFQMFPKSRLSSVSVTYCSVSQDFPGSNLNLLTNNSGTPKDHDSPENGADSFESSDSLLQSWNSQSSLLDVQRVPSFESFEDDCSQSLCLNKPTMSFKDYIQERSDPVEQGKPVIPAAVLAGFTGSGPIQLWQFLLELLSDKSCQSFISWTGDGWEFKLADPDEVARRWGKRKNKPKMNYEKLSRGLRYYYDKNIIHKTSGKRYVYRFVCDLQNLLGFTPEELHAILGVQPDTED
How it was run: as §1

[16] = target: T12, ETV7 (Homo sapiens, UniProt Q9Y603 1-341)
T12 sequence: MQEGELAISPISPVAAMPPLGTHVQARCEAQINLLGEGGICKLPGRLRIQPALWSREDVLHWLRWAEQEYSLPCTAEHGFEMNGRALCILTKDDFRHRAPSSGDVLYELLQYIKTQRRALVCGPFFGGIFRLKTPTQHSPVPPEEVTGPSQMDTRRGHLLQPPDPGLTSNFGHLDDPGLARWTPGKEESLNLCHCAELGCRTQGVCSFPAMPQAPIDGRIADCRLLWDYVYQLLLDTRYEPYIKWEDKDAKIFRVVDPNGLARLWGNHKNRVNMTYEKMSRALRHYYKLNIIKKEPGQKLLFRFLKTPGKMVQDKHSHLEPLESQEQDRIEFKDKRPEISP
How it was run: as §1

[17] = target: T13, ETV3 (Homo sapiens, UniProt P41162-2 1-143)
T13 sequence: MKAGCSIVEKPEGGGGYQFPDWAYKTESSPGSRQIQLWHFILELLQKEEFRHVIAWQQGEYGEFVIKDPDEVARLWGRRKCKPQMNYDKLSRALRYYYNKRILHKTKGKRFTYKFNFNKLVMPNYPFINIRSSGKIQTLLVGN
How it was run: as §1

[18] = target: ETV6 (Homo sapiens, UniProt P41212 1-452)
How it was run: as §1

Chain of ETV6 (P41212 whole entry): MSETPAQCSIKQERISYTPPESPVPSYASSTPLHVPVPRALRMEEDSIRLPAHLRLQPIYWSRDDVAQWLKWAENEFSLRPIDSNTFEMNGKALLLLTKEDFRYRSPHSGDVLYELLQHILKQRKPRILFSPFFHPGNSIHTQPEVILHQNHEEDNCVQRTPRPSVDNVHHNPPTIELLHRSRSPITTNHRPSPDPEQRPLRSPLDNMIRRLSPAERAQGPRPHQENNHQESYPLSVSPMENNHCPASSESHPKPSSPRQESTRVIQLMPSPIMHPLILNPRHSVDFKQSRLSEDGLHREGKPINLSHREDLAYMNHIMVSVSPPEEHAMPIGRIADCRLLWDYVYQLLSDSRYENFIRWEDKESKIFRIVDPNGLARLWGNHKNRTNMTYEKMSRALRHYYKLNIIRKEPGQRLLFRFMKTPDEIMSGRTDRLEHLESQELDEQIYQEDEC
Chain of ETV1 (P50549 whole entry): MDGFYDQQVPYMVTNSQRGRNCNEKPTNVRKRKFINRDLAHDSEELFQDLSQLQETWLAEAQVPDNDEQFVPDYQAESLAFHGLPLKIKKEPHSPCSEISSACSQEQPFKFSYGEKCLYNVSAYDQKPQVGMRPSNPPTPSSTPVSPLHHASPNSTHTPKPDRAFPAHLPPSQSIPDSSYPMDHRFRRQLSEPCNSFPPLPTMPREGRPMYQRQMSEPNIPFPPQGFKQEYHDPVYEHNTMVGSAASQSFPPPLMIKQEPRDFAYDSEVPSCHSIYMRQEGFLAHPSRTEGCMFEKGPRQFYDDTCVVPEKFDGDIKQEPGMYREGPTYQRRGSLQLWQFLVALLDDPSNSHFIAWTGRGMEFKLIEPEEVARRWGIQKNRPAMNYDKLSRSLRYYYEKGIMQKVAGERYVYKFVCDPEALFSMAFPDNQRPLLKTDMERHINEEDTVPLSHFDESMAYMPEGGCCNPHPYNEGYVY
Chain of ELF4 (Q99607 whole entry): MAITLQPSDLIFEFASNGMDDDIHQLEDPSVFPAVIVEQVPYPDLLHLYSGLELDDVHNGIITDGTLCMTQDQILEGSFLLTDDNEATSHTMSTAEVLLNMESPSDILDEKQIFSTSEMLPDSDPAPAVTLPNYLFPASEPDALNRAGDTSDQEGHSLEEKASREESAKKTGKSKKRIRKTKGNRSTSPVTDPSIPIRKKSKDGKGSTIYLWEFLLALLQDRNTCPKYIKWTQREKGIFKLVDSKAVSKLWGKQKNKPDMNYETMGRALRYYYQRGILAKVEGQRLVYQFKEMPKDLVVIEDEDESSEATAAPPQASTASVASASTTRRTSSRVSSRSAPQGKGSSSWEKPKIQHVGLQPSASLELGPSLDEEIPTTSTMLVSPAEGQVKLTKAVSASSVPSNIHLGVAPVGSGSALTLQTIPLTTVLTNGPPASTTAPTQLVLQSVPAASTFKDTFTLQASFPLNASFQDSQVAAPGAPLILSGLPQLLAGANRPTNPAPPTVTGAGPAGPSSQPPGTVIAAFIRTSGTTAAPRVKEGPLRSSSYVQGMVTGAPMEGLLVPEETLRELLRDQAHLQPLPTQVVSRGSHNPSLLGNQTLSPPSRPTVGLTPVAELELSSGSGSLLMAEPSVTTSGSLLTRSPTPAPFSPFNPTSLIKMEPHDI
Chain of ELF1 (P32519 whole entry): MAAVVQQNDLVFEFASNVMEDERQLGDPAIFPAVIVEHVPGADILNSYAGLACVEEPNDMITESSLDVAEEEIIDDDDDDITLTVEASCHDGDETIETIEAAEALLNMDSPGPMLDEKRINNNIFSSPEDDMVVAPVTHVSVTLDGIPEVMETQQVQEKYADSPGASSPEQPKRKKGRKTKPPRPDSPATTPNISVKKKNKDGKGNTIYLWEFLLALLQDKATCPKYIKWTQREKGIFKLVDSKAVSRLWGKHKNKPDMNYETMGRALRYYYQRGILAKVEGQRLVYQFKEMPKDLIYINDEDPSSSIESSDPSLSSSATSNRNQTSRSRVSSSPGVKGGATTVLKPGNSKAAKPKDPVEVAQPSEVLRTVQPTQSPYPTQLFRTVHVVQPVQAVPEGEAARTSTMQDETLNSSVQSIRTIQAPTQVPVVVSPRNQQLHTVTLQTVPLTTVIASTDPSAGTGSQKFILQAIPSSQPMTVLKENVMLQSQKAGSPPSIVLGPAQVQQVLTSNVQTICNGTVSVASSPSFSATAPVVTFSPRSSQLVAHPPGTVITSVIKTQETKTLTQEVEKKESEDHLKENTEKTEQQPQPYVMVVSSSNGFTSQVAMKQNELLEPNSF
Chain of ETV5 (P41161 whole entry): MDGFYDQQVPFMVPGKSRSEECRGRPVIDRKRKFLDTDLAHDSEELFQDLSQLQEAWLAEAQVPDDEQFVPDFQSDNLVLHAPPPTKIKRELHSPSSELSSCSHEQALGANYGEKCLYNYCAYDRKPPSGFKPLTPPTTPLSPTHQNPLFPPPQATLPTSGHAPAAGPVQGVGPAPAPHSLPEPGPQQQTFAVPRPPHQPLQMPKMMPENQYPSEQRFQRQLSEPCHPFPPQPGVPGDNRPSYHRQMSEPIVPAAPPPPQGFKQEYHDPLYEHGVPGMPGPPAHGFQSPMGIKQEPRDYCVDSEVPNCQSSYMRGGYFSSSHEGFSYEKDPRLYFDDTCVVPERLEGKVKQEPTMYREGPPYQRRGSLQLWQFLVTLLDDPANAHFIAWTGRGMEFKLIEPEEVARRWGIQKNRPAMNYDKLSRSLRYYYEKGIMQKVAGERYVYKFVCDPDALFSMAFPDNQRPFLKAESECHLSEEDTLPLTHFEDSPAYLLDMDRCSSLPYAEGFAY

## CACATG
[1]
  binding signal: 1.1 fold enrichment (6-mer frequency, TF over GST control)
[2]
  binding signal: 1.07 fold enrichment (6-mer frequency, TF over GST control)
[3]
  binding signal: 1.07 fold enrichment (6-mer frequency, TF over GST control)
[4]
  binding signal: 1.16 fold enrichment (6-mer frequency, TF over GST control)
[5]
  binding signal: 1.16 fold enrichment (6-mer frequency, TF over GST control)
[6]
  binding signal: 1.11 fold enrichment (6-mer frequency, TF over GST control)
[7]
  binding signal: 1.1 fold enrichment (6-mer frequency, TF over GST control)
[8]
  binding signal: 1.09 fold enrichment (6-mer frequency, TF over GST control)
[9]
  binding signal: 1.23 fold enrichment (6-mer frequency, TF over GST control)
[10]
  binding signal: 1.12 fold enrichment (6-mer frequency, TF over GST control)
[11]
  binding signal: 1.04 fold enrichment (6-mer frequency, TF over GST control)
[12]
  binding signal: 1.1 fold enrichment (6-mer frequency, TF over GST control)
[13]
  binding signal: 1.12 fold enrichment (6-mer frequency, TF over GST control)
[14]
  binding signal: 1.03 fold enrichment (6-mer frequency, TF over GST control)
[15]
  binding signal: 1.11 fold enrichment (6-mer frequency, TF over GST control)
[16]
  binding signal: 1.03 fold enrichment (6-mer frequency, TF over GST control)
[17]
  binding signal: 1.07 fold enrichment (6-mer frequency, TF over GST control)
[18]
  binding signal: 1.06 fold enrichment (6-mer frequency, TF over GST control)
